In PubChem BioAssay (NCI):
The panel holds about 83,000 compounds, 20% with a hit somewhere; the sample as a whole holds those more often.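 Percent growth is the endpoint: 0 to 100 indicates growth inhibition (40 means 60% inhibition), 0 means no net growth, and negative values indicate cell death.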 Activity calls are given as the source filed them. How the source made its calls: active means growth percent below 10; inactive means the rest.

tested on: NCI-H522 lung; experiment: NCI-60 one-dose screen, 48 h (100 = growth as untreated, 0 = no growth, -100 = all killed); details: 10 µM

Row | Structure (SMILES) | growth
1 | COc1cc(-c2cc(/C=C3\C(=O)Nc4cc(Cl)ccc43)[nH]n2)cc(OC)c1OC | 31.9% (inactive)
2 | CCCCCCc1cc(N=Nc2ccc(S(=O)(=O)Nc3cc(C)nc(C)n3)cc2)c(O)cc1O | 90.1% (inactive)
3 | N#CC1=C(Nc2ccccc2Cl)SC(c2ccccc2O)NC1=O (centres undefined) | 1.13% (active)
4 | COc1cc(-c2nc(Nc3nc4ccccc4s3)[nH]c(=O)c2C#N)cc(OC)c1O | 97.2% (inactive)
5 | CCCCCCCCCCCCCCCCCCOCC(COCCOCC[N+]1(CCCCCC(=O)[O-])CCCC1)Oc1ncccn1 (centres undefined) | 12.9% (inactive)
6 | COc1ccc(C2=NN(C(=O)c3ccc(S(C)(=O)=O)cc3)C(c3ccc(OC)c(OC)c3)C2)c(OC)c1 (centres undefined) | 86.6% (inactive)
7 | COc1ccccc1CNCCCN1C(=O)c2ccc3c4c(ccc(c24)C1=O)C(=O)N(CCCN)C3=O | -79.1% (active)
8 | Nc1nc(N)c(NC(=O)CNc2ccc(C(=O)O)cc2)c(N)n1 | 92% (inactive)
9 | c1ccc(CP(Cc2ccccc2)c2ccccc2)cc1 | 83.1% (inactive)
10 | COC(=O)C1(C)Cc2cc(OC(C)=O)c(OC(C)=O)cc2N1 (centres undefined) | -55.8% (active)
11 | CC(=O)OCc1cc(-c2nc3ccccc3[nH]c2=O)nn1-c1ccc(Cl)cc1 | -30.6% (active)
12 | CC(=O)c1nc2ccccc2n1CCN1CCN(C)CC1 | 0.166% (active)
13 | COc1ccc(-c2nn(-c3cccc(NC(=O)Nc4ccc(Cl)c(C(F)(F)F)c4)c3)cc2-c2ccncc2)cc1Cl | -8.34% (active)
14 | COc1cc(C(=O)/C=C/c2cc(-c3cc(OC)c(OC)c(OC)c3)n[nH]2)cc(OC)c1OC | -75.5% (active)
